Reference: PubChem BioAssay AID1159580 (chemical genetic matrix, 2015)
“And” between values parts separate entries of the source, which are not always exact repeats. Equal values may be shown once. Hit rate of the full screen: of about 5,500 compounds, about 2,000 (36%) were called active. Inconclusive results (about 18%) are left out. Rule as the data show it: active = normalized growth mostly below about 0.91 (no sharp cut-off); inconclusive = no clear call, values can overlap the other calls; inactive = mostly above about 0.92. Some of the results follow.

Test: chemical genetic growth profiling, strain panel (AID 1159580);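 also: tested at 20 µM; growth read once vehicle control cultures reached saturation at 30 °C; 1 = growth at the plate median or of vehicle wells; lower values mean less growth of the strain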
Conditions: S. cerevisiae deletion strains, growth OD

Measured: normalized growth

O=C(O)C1CCCNC1 (stereo not given)
inactive: locus YAL013W, strain DEP1, active compounds read low 1 | locus YAL021C, strain ccr4, active compounds read low 1.01 | locus YAL026C, strain drs2, active compounds read low 1.02 | locus YAL030W, strain snc1, active compounds read low 1.02 | locus YAL040C, strain CLN3, active compounds read low 1 | locus YBL061C, strain skt5, active compounds read low 1.02 | locus YBR009C, strain hhf1, active compounds read low 1.01 | locus YBR021W, strain FUR4, active compounds read low 0.999 | locus YBR023C, strain chs3, active compounds read low 1.01 | locus YBR171W, strain sec66, active compounds read low 1.03 | locus YBR229C, strain ROT2, active compounds read low 1.01 | locus YBR231C, strain swc5, active compounds read low 1.01 | locus YBR279W, strain paf1, active compounds read low 1.01 | locus YCL011C, strain gbp2, active compounds read low 1.01 | locus YCL016C, strain dcc1, active compounds read low 1.01 | locus YCL029C, strain bik1, active compounds read low 1.04 | locus YCL061C, strain MRC1 (second series), active compounds read low 1 | locus YCL061C, strain MRC1, active compounds read low 1.02 | locus YCL069W, strain vba3, active compounds read low 1.02 | locus YCR088W, strain abp1, active compounds read low 1.02 | locus YDL005C, strain med2, active compounds read low 1.02 | locus YDL035C, strain GPR1, active compounds read low 1.01 | locus YDL040C, strain nat1, active compounds read low 1.02 | locus YDL074C, strain BRE1, active compounds read low 1.03 | locus YDL101C, strain DUN1, active compounds read low 1.01 | locus YDL134C, strain PPH21, active compounds read low 1.01 | locus YDL185W, strain tfp1, active compounds read low 1.01 | locus YDL192W, strain arf1, active compounds read low 1.03 | locus YDR001C, strain nth1, active compounds read low 1.02 | locus YDR069C, strain doa4, active compounds read low 1.02 | locus YDR101C, strain arx1, active compounds read low 1.02 | locus YDR137W, strain rgp1, active compounds read low 1.02 | locus YDR150W, strain NUM1, active compounds read low 1.01 | locus YDR159W, strain sac3, active compounds read low 1.02 | locus YDR162C, strain NBP2, active compounds read low 1.01 | locus YDR195W, strain ref2 0.991 | locus YDR297W, strain sur2, active compounds read low 1.02 | locus YDR318W, strain mcm21, active compounds read low 1.03 | locus YDR334W, strain swr1, active compounds read low 1.02 | locus YDR335W, strain msn5, active compounds read low 1.02 | locus YDR388W, active compounds read low 1.02 | locus YDR392W, strain spt3, active compounds read low 1.03 | locus YDR502C, strain sam2, active compounds read low 1.01 | locus YEL003W, strain gim4, active compounds read low 1.03 | locus YEL037C, strain rad23, active compounds read low 1.02 | locus YEL061C, strain CIN8 (second series), active compounds read low 1.02 | locus YEL061C, strain CIN8, active compounds read low 1.01 | locus YER002W, strain NOP16, active compounds read low 1.02 | locus YER015W, strain faa2, active compounds read low 1.02 | locus YER016W, strain bim1, active compounds read low 1.01 | locus YER110C, active compounds read low 1.02 | locus YER111C, strain swi4, active compounds read low 1.02 | locus YER155C, strain BEM2 (second series), active compounds read low 1.02 | locus YER155C, strain BEM2, active compounds read low 1 | locus YER167W, strain BCK2, active compounds read low 1.02 | locus YFR010W, strain ubp6, active compounds read low 1.02 | locus YGL078C, strain dbp3, active compounds read low 1.02 | locus YGL086W, strain mad1, active compounds read low 0.999 | locus YGL167C, strain pmr1, active compounds read low 1.01 | locus YGL173C, strain kem1, active compounds read low 1.02 | locus YGL227W, strain vid30, active compounds read low 1.02 | locus YGL240W, strain doc1, active compounds read low 1.02 | locus YGL248W, strain PDE1, active compounds read low 1.01 | locus YGL253W, strain hxk2, active compounds read low 1.02 | locus YGR078C, strain PAC10, active compounds read low 1.02 and 1.01 | locus YGR135W, strain pre9, active compounds read low 1.03 | locus YGR229C, strain SMI1, active compounds read low 0.999 | locus YGR252W, strain gcn5, active compounds read low 1.01 | locus YHR013C, strain ard1, active compounds read low 1.04 | locus YHR027C, strain rpn1, active compounds read low 1.01 | locus YHR030C, strain SLT2, active compounds read low 1 and 0.996 | locus YHR079C, strain IRE1 (second series), active compounds read low 1.02 | locus YHR079C, strain IRE1, active compounds read low 1.01 | locus YHR094C, strain hxt1, active compounds read low 1.02 | locus YHR129C, strain ARP1, active compounds read low 1.01 | locus YHR142W, strain chs7, active compounds read low 1.01 | locus YHR200W, strain rpn10, active compounds read low 1.01 | locus YIL066C, strain RNR3, active compounds read low 1.01 | locus YIL073C, strain SPO22, active compounds read low 1.1 | locus YIL125W, strain kgd1, active compounds read low 1.02 | locus YIR030C, strain dcg1, active compounds read low 1.03 | locus YJL092W, strain hpr5, active compounds read low 1.02 | locus YJL095W, strain BCK1 (second series), active compounds read low 1.02 | locus YJL095W, strain BCK1, active compounds read low 1.04 and 1 | locus YJL115W, strain asf1, active compounds read low 1.01 | locus YJL129C, strain trk1, active compounds read low 1.04 | locus YJL134W, strain LCB3, active compounds read low 1.01 | locus YJL154C, strain vps35, active compounds read low 1.03 | locus YJL164C, strain tpk1, active compounds read low 1.01 | locus YJL166W, strain qcr8, active compounds read low 1.01 | locus YJL168C, strain set2, active compounds read low 1.02 | locus YJL187C, strain SWE1 (second series), active compounds read low 1.02 | locus YJL187C, strain SWE1, active compounds read low 1.01 | locus YJR043C, strain POL32, active compounds read low 1.01 | locus YJR066W, strain TOR1, active compounds read low 0.923
